Bioassay records (PubChem)
Shown are actives, neighbours in structure and some others; about 3.5% of the full set was active somewhere.
Autofluor counter – counter-screen for toxin protease inhibitors: compound fluorescence. compound autofluorescence counterscreen, microsphere flow cytometry; stronger effect = higher value. fluorescence intensity (no concentration beside the values). hit rate 3.1% among 360,000; in the data active = fluorescence intensity above about 16000; inconclusive = no clear call, values can overlap the other calls
BoNT F protease – BoNT F light chain protease inhibition | Multiplex microsphere protease cleavage assay, flow cytometry | inhibition, % at 10 µM | hit rate 0.22% among 360,000; in the data active = inhibition above about 35%, passing the limit was not always enough; inconclusive = no clear call, values can overlap the other calls
BoNT-A LC inh2 – BoNT A light chain protease inhibition. AID 588499. inhibition, % at 10 µM. multiplex microsphere protease substrate cleavage, flow cytometry. hit rate 0.17% among 360,000
Anthrax LF inh2 – blocks Bacillus anthracis lethal factor protease; P15917; multiplex microsphere protease cleavage assay, LF; inhibition, % at 10 µM; hit rate 0.12% among 360,000; AID 588501
3CLpro inhibitor – SARS-CoV 3CLpro protease inhibition | recombinant SARS-CoV 3CLpro, quenched FRET peptide cleavage | inhibition, % at 6 µM | hit rate 0.14% among 290,000 | AID 1706; in the data active = inhibition above about 12%
Large screens that a line does not name were inactive. Cut-off read from the data, not from the text of the source, unless noted: active = inhibition above about 30%; inconclusive = no clear call, values can overlap the other calls; inactive = below that.

O=C(CSc1nnnn1C1CCCC1)NCCc1ccccc1	none
CC(NCc1cc(Br)ccc1OCC(N)=O)C12CC3CC(CC(C3)C1)C2 (configuration not stated)	Autofluor counter 21485, BoNT F protease inconclusive
CCn1cc(C(=O)N2CC(C)CC(C)C2)c(=O)c2cc(S(=O)(=O)N(C)C)ccc21 (configuration not stated)	none
CC1(C)CC(=O)C(C=NCCN2CCN(C(=O)Cc3ccc(F)cc3)CC2)=C(O)C1	Autofluor counter 19988
O=C(O)CCCC(=O)OCCc1cc2ccccc2c(=O)o1	none (no result: 3CLpro inhibitor)
Cc1cccc(-c2noc(CCC(=O)NCC3CCCO3)n2)c1 (configuration not stated)	Autofluor counter 23287
O=C(C1CCC(C(=O)N2CCc3ccccc32)CC1)N1CCc2ccccc21 (configuration not stated)	none
O=C1N=C(N2CCCC2)S/C1=C\C=C\c1ccccc1	BoNT F protease 41
N#Cc1c(NC(=S)NC(=O)c2ccccc2)sc2c1CCN(CCc1ccccc1)C2	none (no result: Autofluor counter, BoNT F protease, BoNT-A LC inh2, Anthrax LF inh2)
COC(=O)c1cnn(C(=O)c2cc(OC)ccc2Br)c1N	Autofluor counter 23297
CCOC(=O)C1CCCN(C(=O)c2ccc(S(=O)(=O)N3CCOCC3)cc2)C1 (configuration not stated)	none (no result: 3CLpro inhibitor)
COC(=O)c1c(O)c2ccccc2[nH]c1=O	Autofluor counter 19580
CC(=NC1CC1)C1=C(O)c2ccccc2C1=O	Autofluor counter 22929, BoNT-A LC inh2 inconclusive
Cc1cc(C(=O)NCc2cccs2)c(C)o1	Autofluor counter 19810
NC(=O)COC(=O)c1ccc(NS(=O)(=O)c2ccc3c(c2)OCCO3)cc1	none
CC(=O)c1c(C)[nH]c(C(=O)COc2cc(C)cc(C)c2)c1C	Autofluor counter 21911
Cn1ccnc1SCC(=O)c1cccc(Br)c1	Autofluor counter 19955
CC(C)(C)C(=O)COC(=O)c1cccc(NC(=O)c2ccco2)c1	Autofluor counter 23138
COc1ccc(NC(=O)CN(C)C(=O)c2ccc(NS(=O)(=O)c3cccc([N+](=O)[O-])c3)cc2)cc1	none (no result: 3CLpro inhibitor)
O=C(O)C1CCCN1S(=O)(=O)c1ccc(Cl)cc1 (configuration not stated)	none
CCCCOC(=O)Nc1ccc(S(=O)(=O)Nn2cnnc2)cc1	Autofluor counter 29599, BoNT-A LC inh2 inconclusive
CC(C)C(=O)c1cn(CC(=O)N2CCCc3ccccc32)c2ccccc12	Autofluor counter 23272, BoNT-A LC inh2 inconclusive
CCCCN(CCCC)c1nc(OC)nc(-n2nnc(C(C)=O)c2C)n1	none
COC(=O)C1=C(NC(=O)c2cccs2)CCS1	none (no result: Autofluor counter, BoNT F protease, BoNT-A LC inh2, Anthrax LF inh2)
COc1ccc(Cn2nnnc2C(c2cc3cc(C)cc(C)c3[nH]c2=O)N2CCOCC2)cc1 (configuration not stated)	none
Cc1cc(C(=O)NCc2cccnc2)no1	Autofluor counter 22225
C/C(CC(=O)Nc1ccccn1)=N\NC(=O)c1ccccc1	none (no result: Autofluor counter, BoNT F protease, BoNT-A LC inh2, Anthrax LF inh2)
CN1C(=O)C(Cc2nc3ccccc3c(=O)n2-c2ccccc2)c2ccccc21 (configuration not stated)	Autofluor counter 19805, BoNT-A LC inh2 inconclusive
O=C(Nc1ccccc1)N1CCCC(c2nc(-c3ccc(F)cc3)no2)C1 (configuration not stated)	BoNT F protease inconclusive
Oc1ccc2ccccc2c1/C=N/n1cnnc1	Autofluor counter 22040
CCn1c(SCC(=O)Nc2ccc(C)cc2)nnc1-c1ccc(O)cc1	Autofluor counter 17034
Cc1ccc(S(=O)(=O)N2CCN(CC(=O)Nc3ccccc3Cl)CC2)cc1	none (no result: 3CLpro inhibitor)
O=C(CCCOc1ccccc1)Nc1cccnc1	none
Cc1ccc(OCc2ccc(C(=O)Nc3c(C)nn(Cc4c(F)c(F)c(F)c(F)c4F)c3C)o2)c([N+](=O)[O-])c1	Autofluor counter 23883
Cc1oc2nc(SCC(=O)NCCCO)nc(N)c2c1C	Autofluor counter 22217
CCOc1ccc(S(=O)(=O)n2nnc3ccccc32)cc1C	none (no result: Autofluor counter, BoNT F protease, BoNT-A LC inh2, Anthrax LF inh2)
CCn1nnc(NC(=O)COc2cc(C)ccc2C(C)C)n1	Autofluor counter 20175
O=C(CN1CCN(c2ccccc2)CC1)NCc1ccc(F)cc1	BoNT F protease inconclusive
O=S(=O)(Nc1ccc2c(c1)nc1n2CCOC1)c1ccccc1	Autofluor counter 19895
COc1ccc(S(=O)(=O)N2Cc3ccccc3CC2C(=O)Nc2nccs2)cc1OC (configuration not stated)	none
COc1cc(OC)cc(-c2cc(N3C(=O)Nc4ccccc4N3O)n[nH]2)c1	none
C=CCn1c(O)c(N=NC(=S)Nc2ccc(OC)c(Cl)c2)c2ccccc21	Anthrax LF inh2 30
CCN(CC(=O)Nc1ccc(NC(C)=O)cc1)C(=O)CSCC(=O)Nc1ccc(C)cc1	none (no result: 3CLpro inhibitor)
Cn1nnnc1SCC(=O)Nc1cc(C(=O)O)cc(C(=O)O)c1	Autofluor counter 17115, BoNT-A LC inh2 inconclusive
Nc1cccc(-c2nc3ccccc3s2)c1	none
CSCCC(NC(=O)OC(C)(C)C)C(=O)NC(C(=O)NC(CC(C)C)C(N)=O)C(C)C (configuration not stated)	BoNT F protease 71.7
OC(COCc1ccccc1)Cn1cnc2ccccc21 (configuration not stated)	Autofluor counter 16259, BoNT-A LC inh2 inconclusive
C=C(C)c1ccc(C(C)(C)NC(=O)N(Cc2ccccc2)Cc2ccco2)cc1	Autofluor counter 22989, BoNT-A LC inh2 inconclusive
COc1ccc(/C=C2\SC(=O)N(CCC(=O)Nc3ccc(S(=O)(=O)Nc4nccs4)cc3)C2=O)cc1	none
Cn1cccc1-c1nc2ccc(NC(=O)c3ccc([N+](=O)[O-])cc3)cc2[nH]1	Autofluor counter 19889
CN1C(=S)SC(C)(C)C1N(O)C(=O)Nc1ccc(Cl)cc1 (configuration not stated)	none
COc1cccc(C2C(C(=O)OC(C)C)=C(C)Nc3ncnn32)c1 (configuration not stated)	Autofluor counter 20726, BoNT-A LC inh2 inconclusive
CCCCC1CCC(C(=O)Nc2c(C)n(C)n(-c3ccccc3)c2=O)CC1 (configuration not stated)	none (no result: Autofluor counter, BoNT F protease, BoNT-A LC inh2, Anthrax LF inh2)
Cc1nc(N)nc(OCC(F)(F)C(F)F)c1Br	none
N#CCSc1nnc(-c2ccc(F)cc2)n1N	none
COC(=O)c1ccccc1NCC(=O)c1ccc(OC)cc1	none
COc1ccc(C(=O)Nc2nc3cc(OC)c(OC)cc3c(=O)[nH]2)cc1	Autofluor counter 25582
O=[N+]([O-])c1ccc(/C=C/C2=NN(c3ccccc3)C(c3ccco3)C2)cc1 (configuration not stated)	Autofluor counter 34435, BoNT F protease 66, BoNT-A LC inh2 57, Anthrax LF inh2 40
CC1(C)CC(=O)CC(C)(C)N1OC(=O)c1ccncc1	Autofluor counter 23714, BoNT-A LC inh2 inconclusive
CC(=O)Nc1cccc(OCC(O)Cn2cnc3ccccc32)c1 (configuration not stated)	Autofluor counter 22621, BoNT-A LC inh2 inconclusive
Cc1ccc(CN(C(=O)c2cc3ccccc3oc2=O)C2CCS(=O)(=O)C2)cc1 (configuration not stated)	Autofluor counter 21783
CCC(=O)Nc1ccc(C(=O)N/N=C/c2ccccc2[N+](=O)[O-])cc1	Autofluor counter 23894
CCn1c(SCC(=O)Nc2cccc(OC)c2)nnc1-c1ccc(Cl)cc1	Autofluor counter 21821, BoNT-A LC inh2 inconclusive
CCOC(=O)N1CCN(C(=O)c2ccc3c(=O)n(Cc4ccccc4)c(=S)[nH]c3c2)CC1	none
CCOc1ccc2c(C)c(C)c(=O)oc2c1OCC	Autofluor counter 23673
CCC(=O)Nc1ccc(C(=O)CSc2nnc(-c3ccc(O)cc3)n2CC2CCCO2)cc1 (configuration not stated)	Autofluor counter 23574
CCOc1ccc(OCC)c(NC(=O)CCn2c(=O)oc3ccccc32)c1	Autofluor counter 19376, BoNT-A LC inh2 inconclusive
N#Cc1cccc(NC(=O)COc2ccc(-n3ccnc3)cc2)c1	Autofluor counter 23571
